# Measurements from PubChem BioAssay (EPA / NIEHS).
# Results filed as inconclusive are left out. Where a structure was tested more than once in an assay, its records may differ in their call. Activity calls are given as the source filed them. Rule for the calls: active = hit-call score of the fitted dose curve at least 0.9, where 1 is the maximum; inconclusive = response in the unintended direction; inactive = score below 0.9.
# Test system: not listed separately
# Assay: Tanguay_ZF_120hpf_ActivityScore_legacy: (Legacy) Oregon State University Tanguay Lab 120 Hour Post-fertilization zebrafish Assay Score for Activity (AID 2283742);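 for AC50: dechorionated Tropical 5D wild-type zebrafish embryos held singly per well; static exposure from 6 hpf until 120 hpf at 28 °C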
# In short: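 Embryos are staged, enzymatically dechorionated at 4 hpf, placed individually at 6 hpf, then held in test chemical (0.64% DMSO) at 28C until 120 hpf. Mortality and malformations are scored by brightfield, with non-mortality endpoints skipped for dead embryos.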
SMILES,outcome,AC50
COC(=O)CSc1cc(N=c2sc(=O)n3n2CCCC3)c(F)cc1Cl,inactive,–
CCCCC(CC)CN1C(=O)C2C3C=CC(C3)C2C1=O (configuration not stated),inactive,–
CC(C)CCCCCCc1ccc(O)cc1,inactive,–
CC(C)(C)[C@@H](O)[C@@H](Cc1ccc(Cl)cc1)n1cncn1,inactive,–
CCCCOCCOCCOCc1cc2c(cc1CCC)OCO2,–,4.35 µM (active)
CCN(CC)C(=O)c1cccc(C)c1,inactive,–
CCCCC(CC)COC(=O)c1ccccc1C(=O)O (configuration not stated),inactive,–
O=C(c1ccc(O)cc1O)c1ccc(O)cc1O,inactive,–
C[C@]12C[C@H](O)[C@H]3[C@@H](CCC4=CC(=O)CC[C@@]43C)[C@@H]1CC[C@@H]2C(=O)CO,inactive,–
CN(C)C(=O)Nc1ccc(Cl)c(Cl)c1,inactive,–
CCOC(=O)NCCOc1ccc(Oc2ccccc2)cc1,inactive,–
O=C(O)c1ccccc1,inactive,–
O=C(Nc1ccc([N+](=O)[O-])cc1Cl)c1cc(Cl)ccc1O,inactive,–
CCCCOC(=O)C(C)Oc1ccc(Oc2ccc(C(F)(F)F)cn2)cc1 (configuration not stated),inactive,–
CCCCOC(=O)[C@@H](C)Oc1ccc(Oc2ccc(C(F)(F)F)cn2)cc1,inactive,–
CCCCCCC(C)OC(=O)COc1nc(F)c(Cl)c(N)c1Cl (configuration not stated),inactive,–
N[C@@H](Cc1cc(I)c(Oc2ccc(O)c(I)c2)c(I)c1)C(=O)O,–,0.287 µM (active)
CC(=O)[C@H]1CC[C@H]2[C@@H]3CCC4=CC(=O)CC[C@]4(C)[C@H]3CC[C@]12C,inactive,–
CCOC(=O)c1ccc(O)cc1,inactive,–
O=C(c1ccccc1)C1CCCCC1,inactive,–
c1ccc(Nc2ccccc2)cc1,–,30.3 µM (active)
CC(=O)S[C@@H]1CC2=CC(=O)CC[C@]2(C)[C@H]2CC[C@@]3(C)[C@@H](CC[C@@]34CCC(=O)O4)[C@H]12,inactive,–
CCN(Cc1c(F)cccc1Cl)c1c([N+](=O)[O-])cc(C(F)(F)F)cc1[N+](=O)[O-],inactive,–
CCCN(CCC)c1c([N+](=O)[O-])cc(C(F)(F)F)c(N)c1[N+](=O)[O-],inactive,–
S=C(S)NCCNC(=S)S.[Mn+2].[S-]C([S-])=NCCN=C([S-])[S-].[Zn+2],inactive,0.00112 µM (active)
C[C@]12CC[C@@H]3c4ccc(O)cc4C[C@@H](CCCCCCCCCS(=O)CCCC(F)(F)C(F)(F)F)[C@H]3[C@@H]1CC[C@@H]2O (some centres not stated),inactive,–
c1ccc2[nH]c(-c3cscn3)nc2c1,inactive,–
C#C[C@]1(O)CC[C@H]2[C@@H]3CCC4=CC(=O)CC[C@@H]4[C@H]3CC[C@@]21CC,inactive,–

# Test system: not listed separately
# Assay: ArunA_CellTiter_hNC: Viability Assessment in the ArunA Biomedical's Oris Neural Crest (hNC) Cell Migration Assay (AID 2283752)
# In short: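 Human H9-derived neural crest stem cells were plated at 60,000 per well on Matrigel in growth medium with LIF and bFGF, incubated 16 h at 37C, then exposed to chemical for 72 h. Viability was read with CellTiter Aqueous One as loss of signal versus DMSO.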
row,SMILES,AC50
1,CC(C)CCCCCCc1ccc(O)cc1,5.59 µM (active)
2,N[C@@H](Cc1cc(I)c(Oc2ccc(O)c(I)c2)c(I)c1)C(=O)O,33 µM (active)
3,S=C(S)NCCNC(=S)S.[Mn+2].[S-]C([S-])=NCCN=C([S-])[S-].[Zn+2],9.92 µM (active)

# Test system: not listed separately
# Assay: ArunA_CellTiter_hNP: Viability Assessment in the ArunA Biomedical's Oris Neural Crest (hNC) Cell Migration Assay (AID 2283753)
# In short: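 H9-derived hNP1 neuroprogenitors, 60,000/well on Matrigel, cultured 16 h, then 72 h chemical exposure in test medium. Cell titer via CellTiter Aqueous One; positive-direction fit vs DMSO.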
SMILES,AC50,outcome
CC(C)CCCCCCc1ccc(O)cc1,9.76 µM (active),–
N[C@@H](Cc1cc(I)c(Oc2ccc(O)c(I)c2)c(I)c1)C(=O)O,–,inactive
S=C(S)NCCNC(=S)S.[Mn+2].[S-]C([S-])=NCCN=C([S-])[S-].[Zn+2],83.4 µM (active),–

# Test system: not listed separately
# Assay: ArunA_Migration_hNC: ArunA Biomedical's Oris Neural Crest (hNC) Cell Migration Assay (AID 2283755)
# In short: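 Human H9-derived neural crest stem cells, 60,000/well on Matrigel, 16 h at 37C, then 72 h chemical exposure after seeding-stopper removal. Migration into detection zone read as calcein-AM fluorescence (ex494/em517), relative to DMSO.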
row,SMILES,AC50
1,CC(C)CCCCCCc1ccc(O)cc1,4.41 µM (active)
2,N[C@@H](Cc1cc(I)c(Oc2ccc(O)c(I)c2)c(I)c1)C(=O)O,56.2 µM (active)
3,S=C(S)NCCNC(=S)S.[Mn+2].[S-]C([S-])=NCCN=C([S-])[S-].[Zn+2],50 µM (active)

# Target: Luciferin 4-monooxygenase (Photinus pyralis) (UniProt P08659)
# Assay: CCTE_Simmons_QuantiLum_inhib_2: CCTE's Firefly Luciferase Inhibition Assay, Simmons Lab (AID 2283767);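 for AC50: potency for inhibitors that lower luciferase luminescence relative to DMSO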
# In short: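 Recombinant firefly luciferase (5 ng/well, 200 mM potassium phosphate with 1 mg/ml BSA) was exposed to 8 concentrations from 5 nM to 87.5 uM (final, 0.5% DMSO) for 30 min at 37C in the dark. Loss of luminescence versus DMSO was read after injecting D-luciferin/ATP-analogue reagent.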
# Sequence of Luciferin 4-monooxygenase (Photinus pyralis) (P08659 whole entry, looked up): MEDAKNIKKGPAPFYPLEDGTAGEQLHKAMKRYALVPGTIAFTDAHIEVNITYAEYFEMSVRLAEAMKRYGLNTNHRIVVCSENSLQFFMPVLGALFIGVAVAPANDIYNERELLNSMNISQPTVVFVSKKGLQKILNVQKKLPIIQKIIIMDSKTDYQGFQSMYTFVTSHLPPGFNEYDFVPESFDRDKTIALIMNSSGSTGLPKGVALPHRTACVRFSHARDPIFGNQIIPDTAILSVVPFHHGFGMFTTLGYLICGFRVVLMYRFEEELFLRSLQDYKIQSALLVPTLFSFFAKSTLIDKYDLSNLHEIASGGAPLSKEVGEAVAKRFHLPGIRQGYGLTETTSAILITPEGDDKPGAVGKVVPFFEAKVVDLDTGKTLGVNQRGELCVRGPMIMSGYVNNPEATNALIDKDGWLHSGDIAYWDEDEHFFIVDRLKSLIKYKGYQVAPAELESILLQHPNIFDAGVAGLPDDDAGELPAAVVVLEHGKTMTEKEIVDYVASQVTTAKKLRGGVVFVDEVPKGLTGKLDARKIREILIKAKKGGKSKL
SMILES,outcome,AC50
CC(C)CCCCCCc1ccc(O)cc1,inactive,–
CCCCOCCOCCOCc1cc2c(cc1CCC)OCO2,inactive,–
O=C(c1ccc(O)cc1O)c1ccc(O)cc1O,–,47.2 µM (active)
CN(C)C(=O)Nc1ccc(Cl)c(Cl)c1,inactive,–
O=C(Nc1ccc([N+](=O)[O-])cc1Cl)c1cc(Cl)ccc1O,inactive,–
N[C@@H](Cc1cc(I)c(Oc2ccc(O)c(I)c2)c(I)c1)C(=O)O,inactive,–
c1ccc(Nc2ccccc2)cc1,inactive,–
S=C(S)NCCNC(=S)S.[Mn+2].[S-]C([S-])=NCCN=C([S-])[S-].[Zn+2],inactive,22.6 µM (active) [middle of 4 runs]
